Many of the other results were omitted from the sample, so hits are more common in it than they were.
HTT cytoprotect: qHTS Multiplex Assay to Identify Dual Action Probes in a Cell Model of Huntington: Cytoprotection (ATP) | 230,000 tested, 0.14% active | Potency, µM (top dose mostly 56.4 µM), for the others: cytoprotection (ATP increase), most hits filed as activators | AID 1471, 2008 | PC12 HTT-Q103 induced, cytoprotection, ATP luminescence, 40 h; note: % of control where 0% means no effect; nearly all actives have a fitted effect of over 45% in size
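Quantitative HTS on tebufenozide-induced (100 nM) PC12 cells expressing HTTQ103 exon 1–GFP; compounds tested as a concentration series; survival measured via cellular ATP.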
HTT aggregate: qHTS Multiplex Assay to Identify Dual Action Probes in a Cell Model of Huntington: Aggregate Formation (GFP); PC12 HttQ103-GFP aggregates, Acumen cytometry, 40 h; 220,000 tested, 1.1% active; Potency, µM (series often up to 46.1 µM), inactives show top-dose activity change, negative = inhibition, usual class: inhibitors; note: % is set by controls: 0 for no effect and ±100 for the full control effect; nearly all actives have a fitted effect of over 60% in size
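Read-out: GFP aggregate count by laser scanning cytometer (488 nm excitation, 500-530 nm emission, 1–25 µm objects >6 SD above background). Cells: PC12, inducible HTTex1-Q103-GFP, 100 nM tebufenozide; compounds titrated.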
Epigenetic derep: Quantitative High-Throughput Screen for Regulators of Epigenetic Control | Potency, µM (doses to about 53.9 µM), inactives show top-dose GFP activation, actives largely listed as activators | 280,000 tested, 0.2% active | murine LDR cells, GFP reporter derepression, 30 h; note: % of control where 0% means no effect; nearly all actives have a fitted effect of over 60% in size
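Murine LDR cells carrying a silenced, genomically integrated CMV-driven GFP reporter were exposed to compound for 30 hours at 37 C. After PBS washes, GFP-positive cells (20–120 um objects) were counted by laser-scanning microplate cytometry.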
Apoferritin bind: qHTS Assay for Identification of Novel General Anesthetics. Ferritin light chain (Equus caballus), P02791. apoferritin/1-aminoanthracene competitive binding, fluorescence. Potency, µM (titrated, usually from 77.5 µM), inactives show top-dose activity change, negative = displacement, usual class: inhibitors. 350,000 tested, 0.074% active; note: % is set by controls: 0 for no effect and ±100 for the full control effect; nearly all actives have a fitted effect of over 20% in size
Target sequence (P02791 2-175 limits assumed): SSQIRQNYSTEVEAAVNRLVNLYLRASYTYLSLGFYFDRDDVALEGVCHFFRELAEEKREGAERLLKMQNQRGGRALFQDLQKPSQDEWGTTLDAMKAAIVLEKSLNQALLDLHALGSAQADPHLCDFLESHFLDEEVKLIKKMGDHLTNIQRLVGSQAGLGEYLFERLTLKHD
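10 uM apoferritin + 50% sat. 1-AMA, PBS; cpd 10 min RT; Ex380/Em535 endpoint; normalized to free probe vs complex; 4-param Hill fit; propofol titration as pos. ctrl.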
TSG101-PTAP inh: qHTS Assay for Iinhibitors of HIV-1 Budding by Blocking the Interaction of PTAP/TSG101 | Tumor susceptibility gene 101 protein (Homo sapiens), Q99816 | Fluorescence polarization, FITC-PTAP peptide / Tsg101 binding | Potency, µM (titrated, usually from 115 µM), for inactives: at the highest dose activity change, negative = inhibition, most hits filed as inhibitors | 340,000 tested, under 10 active; active = well fitted inhibition curve with a large enough effect in the main read-out, with a control signal flat, not every such curve was filed as active; inconclusive = small, poorly fitted or top-dose-only effect, or effect the other way, or a change in a side signal; inactive = no such curve, though single readings can be large or run the other way; note: % of control where 0% means no effect
Target sequence (Q99816 whole entry, looked up): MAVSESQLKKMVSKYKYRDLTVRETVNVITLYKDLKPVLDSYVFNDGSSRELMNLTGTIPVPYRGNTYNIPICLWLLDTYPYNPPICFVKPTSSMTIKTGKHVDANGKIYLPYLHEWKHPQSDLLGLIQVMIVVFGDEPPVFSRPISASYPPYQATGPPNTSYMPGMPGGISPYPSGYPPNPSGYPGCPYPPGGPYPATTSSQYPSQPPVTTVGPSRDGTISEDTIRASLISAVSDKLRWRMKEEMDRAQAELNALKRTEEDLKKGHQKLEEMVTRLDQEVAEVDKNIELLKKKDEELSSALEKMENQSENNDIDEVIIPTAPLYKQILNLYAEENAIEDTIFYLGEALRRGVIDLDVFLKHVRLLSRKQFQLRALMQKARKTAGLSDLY
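Compounds were pin-transferred onto Tsg101 binding domain (10 uM final) in HEPES pH 7.5 buffer, then FITC-PTAP peptide was added at 50 nM final. After 20 min at RT, polarization reported peptide displacement across a qHTS concentration series.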
PINK1 modulator: A Quantitative High throughput Screen to Identify Chemical Modulators of PINK1 Expression. AID 624263, 2012. 410,000 tested, 0.2% active. PINK1 immunofluorescence, high-content cytometry, 24 h. Potency, µM (highest dose often 76.6 µM), without a hit: top-dose activation (PINK1 increase), hits mostly activators; active = well fitted activation curve with a large enough effect; inconclusive = small, poorly fitted or top-dose-only effect; cell line not stated here; note: % of control where 0% means no effect; nearly all actives have a fitted effect of over 65% in size
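Compound titrations (5 concentrations, 24 h) on a stable cell line; DMSO and CCCP controls. Endpoint: fixed-cell PINK1 immunofluorescence with mitochondrial, cell and nuclear markers, scanned by microplate cytometer.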
* = called active by the depositor; [ ] = remark or other dose. Unless noted, calls come from the whole dose curve; as a rule, active = well fitted curve in the direction sought with a large enough effect; inconclusive = small, poorly fitted or top-dose-only effect, or another doubt; inactive = no such curve, though single readings can be large; an effect the other way counts as inactive or inconclusive. Potency is the fitted concentration of half-maximal effect.

COc1ccccc1NC(=O)/C(C#N)=C/C=C/c1ccco1 was read as HTT cytoprotect -43.3%, HTT aggregate 19.7%, Epigenetic derep inconclusive, Apoferritin bind -20.4%, TSG101-PTAP inh -7.3% and PINK1 modulator 2.82µM*.
For O=C(N/N=C/c1sc2ccccc2c1O)c1ccccc1 the results were HTT cytoprotect -79.2%[10 µM], HTT aggregate 3.16µM*, Epigenetic derep -0.1%, Apoferritin bind 3.2%, TSG101-PTAP inh inconclusive and PINK1 modulator 1.3%.
Screening O=C(Nc1ccc2c(c1)N(C1CCCC1)C(=O)c1ccccc1S2)c1cccc(F)c1 returned Epigenetic derep -1.3%, Apoferritin bind -5.5% and PINK1 modulator 1.5%.
For CCCc1nc(Cl)c(C#N)c2c1CCCC2 the results were HTT cytoprotect -16.3%[10 µM], HTT aggregate 0.2%, Epigenetic derep -0.9%, Apoferritin bind 0.1%, TSG101-PTAP inh -4.0% and PINK1 modulator -0.4%.
`Oc1ccc(Cl)cc1CNc1cnc2ccccc2c1` gave Apoferritin bind inconclusive, TSG101-PTAP inh -4.9% and PINK1 modulator 2.6%.
`COC(=O)[C@@H]1CCCN1C(=O)c1c(OC)cc(=O)n2c1CCN(Cc1cc(OC)ccc1F)CC2` gave PINK1 modulator -1.0%.
Screening Cc1cccc(CSc2ncc(Cl)c(C(=O)Nc3nnc(C)s3)n2)c1 returned Epigenetic derep -1.7%, Apoferritin bind 14.1µM* and PINK1 modulator 0.0%.
For Cc1cc(SCC(=O)N/N=C/c2ccc(O)c(O)c2)nc2ccccc12 the results were Apoferritin bind inconclusive, TSG101-PTAP inh -6.9% and PINK1 modulator 1.4%.
For Cc1nonc1NC(=O)CSc1nc2c(C)cccc2cc1C#N the results were HTT cytoprotect -12.7%, HTT aggregate 3.2%, Epigenetic derep 15.8µM*, Apoferritin bind -7.4%, TSG101-PTAP inh 7.7% and PINK1 modulator 44.7µM*.
Screening COc1cc(NC(=O)CCc2c(C)nc3nc(-c4cc(OC)cc(OC)c4)nn3c2C)cc(OC)c1 returned Epigenetic derep 7.8%, Apoferritin bind -13.3% and PINK1 modulator 0.5%.
For O=[N+]([O-])c1ccc2c(N=Nc3ccc4ccccc4c3O)c(O)cc(S(=O)(=O)O)c2c1 the results were HTT cytoprotect 4.9%[10 µM].
Screening N#Cc1cc([N+](=O)[O-])ccc1NC(=O)COC(=O)CCC1CCCCC1 returned HTT cytoprotect -18.0%, HTT aggregate 4.7%, Epigenetic derep -1.7% and Apoferritin bind 31.6µM*.
Screening Cc1cc2cc(C#N)c(SCC(=O)Nc3nonc3C)nc2cc1C returned Apoferritin bind -1.1%, TSG101-PTAP inh 4.4% and PINK1 modulator inconclusive.
Screening COc1cc2c(cc1OC)n(CC(=O)c1cc(C)ccc1C)c(=O)n1nc(CCn3nc(C)cc3C)nc21 returned Epigenetic derep -1.3%, Apoferritin bind 2.0% and PINK1 modulator -0.4%.
Screening O=C(C[n+]1cc(-c2ccccc2)n2c1CCCCC2)c1ccc(Br)cc1 returned HTT cytoprotect 9.8%[10 µM], HTT aggregate 6.8%[9.22 µM], Epigenetic derep 11.0%, Apoferritin bind -20.9%, TSG101-PTAP inh -0.5% and PINK1 modulator 0.3%.
`COc1cc(C/C=C\c2ccccc2)c(OC)cc1O` gave HTT cytoprotect -192.8% and Epigenetic derep 1.1%.
`O=C(O)CCC(=O)N1N=C(c2c(-c3ccccc3)c3cc(Cl)ccc3[nH]c2=O)CC1c1cccs1` (centres undefined) gave HTT cytoprotect 2.82µM*, HTT aggregate -6.3%, Epigenetic derep 1.0%, Apoferritin bind -16.9%, TSG101-PTAP inh -4.5% and PINK1 modulator 2.0%.
Screening C[C@@]12CC[C@@H]3[C@H](CCC4=CC(=O)CC[C@]43C)[C@@H]1CC[C@@H]2C(=O)COS(=O)(=O)c1ccc(Br)cc1 returned HTT cytoprotect -15.6%[10 µM].
For CCOc1ccccc1NC(=O)CN1C(=O)CC(c2ccco2)Sc2ccccc21 (centres undefined) the results were Epigenetic derep 2.7%, Apoferritin bind 1.5% and PINK1 modulator 5.7%.
For CCCCN(CCCC)S(=O)(=O)c1ccc(C(=O)Nc2nnc(COC)o2)cc1 the results were HTT cytoprotect -80.6%, HTT aggregate 11.2µM*, Epigenetic derep 0.0%, Apoferritin bind -1.3%, TSG101-PTAP inh -12.8% and PINK1 modulator 2.0%.
Screening C[n+]1c(-c2ccccc2)cc2c(=Cc3ccc([N+](=O)[O-])cc3)c3ccccc3n21 returned TSG101-PTAP inh -3.7% and PINK1 modulator 4.47µM*.
For Cc1ccc(C)c(N(CC(=O)NC2CCCC2)C(=O)c2cc3cc4cccc(C)c4nc3s2)c1 the results were HTT cytoprotect 35.2%, HTT aggregate -10.9%, Epigenetic derep -1.3%, Apoferritin bind -9.7% and TSG101-PTAP inh -3.9%.
CCn1c(C)nc2cc(NS(=O)(=O)c3ccccc3)cc(C(=O)N3C[C@@H](C)O[C@@H](C)C3)c21 was read as PINK1 modulator 0.1%.
CC(C)(C)c1ccc(C(=O)COC(=O)CN2C(=O)NC3(CCCC3)C2=O)cc1 was read as Apoferritin bind 25.1µM*, TSG101-PTAP inh -0.6% and PINK1 modulator -0.7%.
For C=CCOC(=O)C1=C(C)NC(SCC(=O)Nc2nccs2)=C(C#N)C1c1cccs1 (centres undefined) the results were HTT cytoprotect -32.0%, HTT aggregate 12.6µM*, Epigenetic derep -1.8%, Apoferritin bind -20.6%, TSG101-PTAP inh -11.1% and PINK1 modulator 3.9%.
`CCC(=O)N(C1=C(NC)C(=O)c2ccccc2C1=O)C(C)C` gave HTT cytoprotect -110.2%, HTT aggregate 28.2µM*, Epigenetic derep 0.9%, Apoferritin bind -5.0%, TSG101-PTAP inh -4.4% and PINK1 modulator -1.4%.
`O=C(Nc1ccc2oc(-c3ccccc3)nc2c1)c1ccc2c(c1)OCCO2` gave HTT cytoprotect -26.3%[10 µM], HTT aggregate -0.8%, Epigenetic derep -0.1%, Apoferritin bind -9.4%, TSG101-PTAP inh -0.4% and PINK1 modulator 12.6µM*.
`CCC(=O)N[C@@H]1c2ccccc2C2(CCN(Cc3[nH]c4c(Cl)cccc4c3C)CC2)[C@H]1OC` gave PINK1 modulator 0.7%.
Cc1csc(C(C)N(C)C(=O)c2cnn(-c3nccc(-c4cc(C)sc4C)n3)c2C)n1 (centres undefined) was read as PINK1 modulator 0.4%.

Compound activity as filed in PubChem.
